# Source: PubChem BioAssay
# A selection: hits, their analogues and other compounds. The true share with any hit is near 5%.
# EBI2 block: antagonists of human EBI2 receptor. EBI2 beta-arrestin recruitment, luminescence, 7a,25-OHC stimulated. inhibition, % at 5 µM. actives 0.81% (n = 360,000); in the data active = inhibition above about 38%;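 note: enzyme fragment complementation signal reports receptor beta-arrestin coupling in cells; 0% = agonist plus DMSO wells and 100% = wells without agonist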
# SENP8 block-1: inhibitors of human SENP8 protease | Q96LD8 | recombinant SENP8, Nedd8 substrate fluorescence | inhibition, % at 20 µM | actives 0.64% (n = 360,000) | AID 602440; in the data active = inhibition mostly above about 40%, no sharp cut-off; inactive = mostly below about 27%
# AHR activator: activators of human aryl hydrocarbon receptor; actives 2.5% (n = 320,000); AHR-responsive luciferase reporter cells, luminescence; activation, % at 5 µM; P35869; in the data active = activation above about 47%;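 note: 0% = vehicle wells and 100% = reference agonist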
# Target sequence (P35869 whole entry, looked up): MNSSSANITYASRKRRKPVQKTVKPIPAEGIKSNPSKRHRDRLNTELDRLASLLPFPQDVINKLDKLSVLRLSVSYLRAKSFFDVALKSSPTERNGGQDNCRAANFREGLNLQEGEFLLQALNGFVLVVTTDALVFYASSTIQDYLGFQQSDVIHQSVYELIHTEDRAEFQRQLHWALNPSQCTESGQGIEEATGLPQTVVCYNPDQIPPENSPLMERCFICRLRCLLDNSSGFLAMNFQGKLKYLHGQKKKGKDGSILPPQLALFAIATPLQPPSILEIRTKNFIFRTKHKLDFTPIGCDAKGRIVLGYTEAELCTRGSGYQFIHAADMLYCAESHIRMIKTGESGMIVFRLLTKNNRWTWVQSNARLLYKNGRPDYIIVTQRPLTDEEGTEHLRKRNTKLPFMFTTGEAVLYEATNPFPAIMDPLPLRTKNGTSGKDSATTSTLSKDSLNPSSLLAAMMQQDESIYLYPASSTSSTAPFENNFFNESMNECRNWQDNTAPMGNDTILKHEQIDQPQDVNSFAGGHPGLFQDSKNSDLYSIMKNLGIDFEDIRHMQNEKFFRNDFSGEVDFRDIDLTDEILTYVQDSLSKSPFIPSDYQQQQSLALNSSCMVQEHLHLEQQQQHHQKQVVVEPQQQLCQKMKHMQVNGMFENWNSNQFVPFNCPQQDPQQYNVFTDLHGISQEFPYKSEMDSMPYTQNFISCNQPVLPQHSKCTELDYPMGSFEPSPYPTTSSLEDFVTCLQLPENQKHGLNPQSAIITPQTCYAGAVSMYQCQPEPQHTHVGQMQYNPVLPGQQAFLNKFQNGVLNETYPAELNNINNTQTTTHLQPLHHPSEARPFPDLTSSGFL
# SENP7 block: blocks the human protease SENP7; recombinant SENP7, Z-RLRGG-aminoluciferin luminescence, 40 min; inhibition, % at 5 µM; actives 1.5% (n = 330,000); AID 434973;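 active = inhibition above about 50% at the single test dose, limit read from the data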;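 note: plate controls were DMSO with enzyme for no effect and no enzyme buffer wells for full effect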
# SENP8 block-2: SENP8 protease inhibition. Q96LD8. purified SENP8, Z-RLRGG-aminoluciferin cleavage, luminescence. inhibition, % at 10 µM. actives 1.2% (n = 330,000). AID 2540; in the data active = inhibition above about 50%
# SENP6 inh: blocks the human protease SENP6. Q9GZR1. Recombinant SENP6 catalytic domain, aminoluciferin luminescence. inhibition, % at 10 µM. actives 1.8% (n = 330,000). AID 2599;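 active = inhibition above about 50% at the single tested dose, limit read from the data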;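 note: plate controls were DMSO wells with enzyme for no effect and DMSO wells lacking enzyme for full effect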
# SENP8 conf: confirmation of human SENP8 protease inhibitors; actives 40% (n = 6,200); AID 488912; inhibition, % at 12.5 µM; shares compounds with SENP7 block; Recombinant SENP8, Z-RLRGG-aminoluciferin luminescence, 60 min;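 active = mean inhibition across replicates above about 50%, limit read from the data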
# SENP6 conf: human SENP6 inhibition, confirmed; shares compounds with SENP7 block; recombinant SENP6, Z-RLRGG-aminoluciferin luminescence; inhibition, % at 12.5 µM; actives 58% (n = 6,200)
# SENP7 confirm: confirmation of human SENP7 protease inhibitors; actives 69% (n = 6,200); shares compounds with SENP7 block; inhibition, % at 12.5 µM; recombinant SENP7, Z-RLRGG-aminoluciferin luminescence, 40 min
# Casp3 select: selectivity test for SENP inhibitors: human caspase-3 inhibition; shares compounds with SENP7 block; purified caspase-3, Z-DEVD-aminoluciferin luminescence, 60 min; inhibition, % at 12.5 µM; actives 60% (n = 6,200); AID 488918;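 active = mean inhibition above about 50%, limit read from the data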;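 note: plate controls were enzyme with DMSO for no effect and wells without caspase-3 for full effect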
# Luc interf: counter-screen for SENP inhibitors: luminescence interference; shares compounds with SENP7 block; Pre-incubated SENP8/Z-RLRGG-aminoluciferin, luciferase luminescence interference; inhibition, % at 12.5 µM; actives 39% (n = 6,200);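 active = mean inhibition above about 50% when retested at one dose, limit read from the data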;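 note: plate controls were DMSO wells with completed reaction for no effect and substrate without enzyme for full effect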
# An asterisk follows results filed as active; . = not tested or not shown.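 Rule for the calls, unless noted: active = mean inhibition above about 50% in the one-dose retest (limit read from the data); inactive = the rest.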
SMILES,EBI2 block,SENP8 block-1,AHR activator,SENP7 block,SENP8 block-2,SENP6 inh,SENP8 conf,SENP6 conf,SENP7 confirm,Casp3 select,Luc interf
CC1(C)CC(=O)c2sc(NC(=O)c3ccccc3)nc2C1,.,.,5.8,56.9*,55.3*,39.7,60.0*,51.2*,65.1*,75.0*,64.3*
COc1ccc(S(=O)(=O)N/N=C(/C)c2ccncc2)c(OC)c1,6.0,2.9,-0.1,-3.7,2.6,-3.7,.,.,.,.,.
Fc1ccccc1CNc1ncnc2sccc12,-2.7,-3.9,4.1,-0.3,-6.0,87.1*,-5.7,-5.4,-11.5,0.3,3.6
Cc1ccccc1-c1nnc(SCc2ccccc2F)o1,7.8,-10.1,-4.5,31.0,11.6,57.5*,18.2,45.0,72.7*,35.9,17.7
CCOc1ccc(NC(=O)c2ccc(N)cc2)cc1,2.5,-1.3,8.7,5.5,7.6,6.1,.,.,.,.,.
COc1ccccc1C(=O)Nc1ccnn1C1CCN(Cc2ccc3nonc3c2)CC1,-12.1,6.6,4.3,9.6,-1.6,-15.0,.,.,.,.,.
CCc1nc2ccc(C(=O)N(C)CCN(C)C)cn2c1N(C)Cc1cc2ccccc2s1,7.4,-3.9,.,.,.,.,.,.,.,.,.
O=C(Nc1ccccc1F)c1ccc(CSc2ncccn2)cc1,-7.4,5.7,-1.0,88.1*,82.7*,86.9*,85.5*,86.5*,96.5*,90.3*,88.2*
CCC(C)NS(=O)(=O)c1ccc(S(=O)(=O)N(CC(=O)Nc2ccccc2)CC2CCCO2)cc1 (configuration not stated),7.7,9.5,-0.4,-2.9,-12.5,-9.1,.,.,.,.,.
CC(=O)c1cccc(NC(=S)N2CCN(CCN3C(=O)c4cccc5cccc(c45)C3=O)CC2)c1,12.1,-26.6,1.3,-8.4,3.6,-2.0,.,.,.,.,.
COc1ccc(N2C(=O)c3ccccc3NC2(C)C)cc1,-4.8,-446.4,2.6,1.6,2.6,-6.4,.,.,.,.,.
COc1ccc2c(c1OC)C(=O)N(c1cccc(C)c1)C2,5.1,-16.2,-2.6,59.2*,32.8,71.1*,65.2*,64.5*,89.8*,83.9*,70.2*
Cc1cc(-c2n[nH]c(=S)n2/N=C/c2c[nH]c3ccccc23)n[nH]1,-0.3,20.2,7.5,17.4,3.5,-1.1,.,.,.,.,.
CC(=O)/C(N=Nc1ccc2c(c1)OCCO2)=C(\C)O,-8.7,18.4,-0.2,82.3*,74.9*,78.6*,80.9*,80.4*,96.0*,91.5*,60.2*
CC(c1ccccc1)N1C(=O)c2ccc(C(=O)Nc3ccccc3C(=O)O)cc2C1=O (configuration not stated),-41.7,6.4,3.2,21.4,68.5*,69.9*,75.7*,70.6*,84.6*,41.1,76.9*
CCN(CC)S(=O)(=O)c1ccc(NC(=O)c2ccccn2)cc1,-2.7,11.8,0.0,59.4*,38.9,63.8*,48.7,48.1,80.8*,67.7*,57.0*
COc1ccc(N=Cc2sc(O)c3ccccc23)cc1,7.4,-2.8,38.2,69.8*,79.2*,61.5*,92.9*,92.2*,99.9*,73.2*,81.4*
COc1ccc(Cn2c(C3CC3)nc3ccc(NC(C)=O)cc3c2=O)cc1,0.0,-15.4,25.9,67.2*,46.1,72.6*,70.2*,68.4*,89.8*,73.3*,41.9
COc1cccc2sc(Nc3nnc(-c4ccc(F)cc4)o3)nc12,-5.9,-410.7,65.6*,42.8,44.2,75.4*,31.2,42.1,86.2*,66.2*,6.5
O=C(Nc1ccc(F)cc1F)c1ccc2c(=O)n3c(nc2c1)CCC3,-4.5,9.1,.,60.7*,26.4,63.6*,46.6,52.0*,79.5*,86.1*,40.2
Cc1ccc(/C=C/C(=O)c2ccccc2)cc1,9.5,16.7,-3.9,40.0,26.4,78.5*,51.0*,59.9*,63.6*,3.6,65.1*
Oc1cccc2c(NC(=S)Nc3ccc(SC(F)F)cc3)cccc12,8.6,-185.4,23.9,29.9,52.8*,85.1*,24.2,19.6,-0.4,4.2,10.0
CCCn1c(=O)c(C(=O)NCc2ccccc2OC)c(O)c2ccccc21,-2.7,-22.0,0.1,9.1,5.8,88.1*,8.9,5.1,2.9,0.0,4.5
COCCn1c(C)cc(C(=O)COC(=O)c2cccnc2SC)c1C,-4.2,6.8,-1.9,84.8*,78.3*,87.5*,86.1*,86.4*,97.8*,91.1*,69.1*
N/C(=N\OC(=O)c1cccs1)c1ccccc1,9.5,2.9,23.1,99.0*,91.3*,-8.1,92.7*,95.0*,100.7*,97.1*,93.3*
SMILES,EBI2 block,SENP8 block-1,AHR activator,SENP7 block,SENP8 block-2,SENP6 inh,SENP8 conf,SENP6 conf,SENP7 confirm,Casp3 select,Luc interf
COc1ccc(CCNC(=O)CCC(=O)N2CCOc3ccccc32)cc1OC,-4.9,6.8,2.4,2.9,7.4,14.8,.,.,.,.,.
CSCCC(NC(=O)OC(C)(C)C)C(=O)Oc1ccc2c(=O)c(-c3ccc4c(c3)OCCO4)coc2c1 (configuration not stated),19.6,-208.0,0.3,48.0,32.9,61.8*,13.8,18.2,57.6*,76.0*,13.1
COc1ccc(NC(=O)[C@H](C)NC(=O)C2CCN(S(=O)(=O)c3ccc(C)cc3)CC2)cc1,7.2,10.9,3.1,2.0,3.7,29.5,.,.,.,.,.
CC[C@H](C)[C@@H](C(=O)NCCCCCCCCCCC(=O)N1CCNCC1)n1cc(CCCCN=C(N)N)nn1,-4.2,9.7,1.6,-5.5,-4.8,1.3,.,.,.,.,.
O=C(CCCOc1ccc(Cl)cc1)N1CCCCC1,22.9,15.5,-0.7,10.4,-0.5,-24.9,.,.,.,.,.
C[C@H](CO)N1C[C@H](C)[C@H](CN(C)CC2CCCCC2)Oc2ccc(NS(=O)(=O)c3ccc(F)cc3)cc2CC1=O,1.2,3.3,-0.8,10.0,-1.1,-0.4,.,.,.,.,.
Cc1cc(C(=O)Nc2ccc(N3CCOCC3)c(Cl)c2)c(C)o1,-2.6,22.7,2.5,57.5*,56.7*,76.8*,71.2*,69.1*,87.8*,76.9*,74.5*
CS/C(N)=N/N=C/c1cc(C)ccc1O,-1.4,17.4,3.5,62.9*,53.9*,-1.7,39.3,59.5*,84.8*,63.9*,66.4*
COc1cccc(-c2nnc(NC(=O)c3cccc(F)c3)o2)c1,2.0,15.0,2.8,32.8,55.7*,60.5*,3.5,4.0,3.8,14.7,1.9
c1csc(-c2cnc3ccccc3n2)c1,3.0,-281.5,13.4,58.9*,30.6,67.4*,12.1,54.3*,83.3*,58.5*,11.2
Cc1nc(C)c(-c2ccccc2)c(=O)[nH]1,-23.2,11.2,1.7,11.4,-9.1,-27.3,.,.,.,.,.
Cc1c(C)c2c(OCC(=O)Nc3cccnc3)cc3c(c2oc1=O)CCC(C)(C)O3,5.3,-185.9,1.0,-1.7,-2.0,-0.4,.,.,.,.,.
